An excerpt weighted towards active compounds, which were near 8.9% of everything screened.
DRD3 agonist – qHTS of D3 Dopamine Receptor Agonist: qHTS | D3R DiscoveRx beta-arrestin cells, luminescence, 90 min | max activation, % | 410,000 compounds, 0.58% hits; in the data active = max activation above about 30%
Target sequence (P35462 whole entry, looked up): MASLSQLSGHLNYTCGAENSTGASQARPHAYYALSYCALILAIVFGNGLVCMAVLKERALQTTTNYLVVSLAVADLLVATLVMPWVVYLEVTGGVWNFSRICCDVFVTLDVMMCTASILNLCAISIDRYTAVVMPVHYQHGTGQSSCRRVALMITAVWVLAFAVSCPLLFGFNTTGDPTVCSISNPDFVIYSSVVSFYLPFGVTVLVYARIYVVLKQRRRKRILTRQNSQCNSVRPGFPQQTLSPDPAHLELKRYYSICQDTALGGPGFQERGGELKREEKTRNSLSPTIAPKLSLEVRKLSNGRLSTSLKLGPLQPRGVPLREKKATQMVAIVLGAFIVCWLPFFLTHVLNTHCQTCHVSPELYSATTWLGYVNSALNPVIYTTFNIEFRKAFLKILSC
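Agonist mode: compounds and dopamine controls were applied to plated cells for 90 min at 37 degrees C after an overnight attachment at 1500 cells/well. Luminescent read-out followed 30 - 60 minutes at room temperature with DiscoveRx detection reagent.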
DRD3 antagonist – qHTS of D3 Dopamine Receptor Antagonist: qHTS; AID 652054, 2013; D3R cells, DiscoveRx beta-arrestin luminescence, antagonist mode; active compounds read low; max response, negative = inhibition, %; 360,000 compounds, 2.5% hits; in the data active = max response below about -50%; inconclusive = no clear call, values can overlap the other calls
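Cells plated overnight at 1500 cells/well, then exposed to library compounds with dopamine controls for 90 minutes at 37 degrees C. DiscoveRx reagent added for 30–60 minutes at room temperature; luminescence read, quantitative HTS format.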
KB-V1 cytotox – qHTS assay for MDR1-selective chemotherapeutics: Primary screen using the drug-selected MDR subline cells KB-V1; AID 1347076, 2019; KB-V1 MDR cells viability, CellTiter-Glo, 72 h; 400,000 compounds, 3.4% hits; Potency, µM (doses to about 46.1 µM), usual class: cytotoxic; note: nearly all actives have a fitted effect of over 60% in size
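Cells of the MDR subline KB-V1 are plated, dosed with compound at multiple concentrations, and incubated 72 h at 37 degrees C; CellTiter-Glo is then added and luminescence read after 10 min.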
KB-3-1 tox – qHTS assay for MDR1-selective chemotherapeutics: Primary screen using the parental adenocarcinoma cell KB-3-1; 400,000 compounds, 1.4% hits; Potency, µM (series often up to 46.1 µM), actives largely listed as cytotoxic; KB-3-1 viability, CellTiter-Glo ATP luminescence, 72 h; AID 1347075, 2019; note: nearly all actives have a fitted effect of over 60% in size
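72 h, 37 °C compound treatment of KB-3-1 parental cells; CellTiter-Glo added, 10 min, luminescence read. Data corrected against DMSO-only plates and normalized before curve fitting.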
MCF10A rereplic – A quantitative high throughput screen for small molecules that induce DNA re-replication in MCF 10a normal breast cells | AID 624296, 2012 | MCF 10A DNA re-replication, Hoechst nuclear intensity, 48 h | Potency, µM (doses to about 46.1 µM), most hits filed as activators | 350,000 compounds, 2.9% hits; note: nearly all actives have a fitted effect of over 50% in size
SW480 rereplic – A quantitative high throughput screen for small molecules that induce DNA re-replication in SW480 colon adenocarcinoma cells; SW480 DNA re-replication, Hoechst DNA content imaging, 48 h; Potency, µM (doses to about 46.1 µM), most hits filed as activators; 340,000 compounds, 1.8% hits; AID 624297, 2012; note: nearly all actives have a fitted effect of over 55% in size
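Hoechst fluorescence of nuclei (405 nm excitation, 500-530 nm emission) measured by plate-scanning imager after 48 hr compound exposure at 37 C; re-replication scored as increased number of nuclei with elevated intensity.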
Numbers stand for hits; [ ] = remark or other dose. Unless noted, calls come from the whole dose curve; as a rule, active = well fitted curve in the direction sought with a large enough effect; inconclusive = small, poorly fitted or top-dose-only effect, or another doubt; inactive = no such curve, though single readings can be large; an effect the other way counts as inactive or inconclusive.

How did CN1CCN(C(=O)C2=C[C@@H](c3csc4ccccc34)C[C@@H](OCc3ccc(CO)cc3)O2)CC1 do in these assays?
DRD3 agonist: inactive; DRD3 antagonist: -72; KB-V1 cytotox: inconclusive; KB-3-1 tox: inactive; MCF10A rereplic: inactive; SW480 rereplic: inactive

How did COc1ccccc1-c1nnc2sc(-c3cc4ccccc4o3)nn12 do in these assays?
DRD3 agonist: inactive; DRD3 antagonist: inactive; KB-V1 cytotox: inconclusive; KB-3-1 tox: 0.52µM; MCF10A rereplic: 2.9µM; SW480 rereplic: 2.6µM

What do the screens show for `Cc1cc2nc(CCN(C(=S)NCC(C)C)C3CCCC3)[nH]c2cc1C`?
DRD3 agonist: inactive; DRD3 antagonist: inactive; KB-V1 cytotox: 16µM; KB-3-1 tox: inactive; MCF10A rereplic: inactive; SW480 rereplic: inactive

Results for Cc1nc2cc(C(F)(F)F)ccc2n1CCNc1nc(-c2ccc(F)cc2)cs1 ?
DRD3 agonist: inactive; DRD3 antagonist: inactive; KB-V1 cytotox: inactive; KB-3-1 tox: inactive; MCF10A rereplic: inactive; SW480 rereplic: inconclusive

Results for Cc1ccc(NC(=O)C(=Cc2ccc(C(=O)O)cc2)C(=O)Nc2ccc(C)cc2C)c(C)c1 ?
DRD3 agonist: inactive; DRD3 antagonist: inactive; KB-V1 cytotox: inconclusive; KB-3-1 tox: inconclusive; MCF10A rereplic: 2.6µM; SW480 rereplic: 18µM

Results for CCN(Cc1ccccc1)S(=O)(=O)c1ccc(C(=O)N(CCCN(C)C)c2nc3c(C)c(C)ccc3s2)cc1 ?
DRD3 agonist: inactive; DRD3 antagonist: inactive; KB-V1 cytotox: inconclusive; KB-3-1 tox: inconclusive; MCF10A rereplic: 16µM; SW480 rereplic: 6.5µM

What do the screens show for `CC(=O)Nc1cc(C(=O)N2CCc3ccccc3C2)ccc1Sc1ccc(F)cc1`?
DRD3 agonist: inactive; DRD3 antagonist: inactive; KB-V1 cytotox: inactive; KB-3-1 tox: inactive; MCF10A rereplic: inconclusive; SW480 rereplic: inactive

What do the screens show for `COc1cc(Br)cc(/C=C/c2ccc3cccc(O)c3n2)c1O`?
DRD3 agonist: inactive; DRD3 antagonist: inactive; KB-V1 cytotox: inactive; KB-3-1 tox: inconclusive; MCF10A rereplic: 16µM; SW480 rereplic: inactive

What do the screens show for `COc1ccc(CCNC(=O)C(=O)NCC2CCCN2S(=O)(=O)c2ccc(OC)cc2)cc1` (stereo not drawn)?
DRD3 agonist: 34.5; DRD3 antagonist: inactive; KB-V1 cytotox: inconclusive; KB-3-1 tox: inactive; MCF10A rereplic: inactive; SW480 rereplic: inactive

Results for Cc1ccc(-c2nnc(OCc3cccnc3)c3ccccc23)cc1 ?
DRD3 agonist: inactive; DRD3 antagonist: inactive; KB-V1 cytotox: 16µM; KB-3-1 tox: inactive; MCF10A rereplic: inactive; SW480 rereplic: inactive

How did CC1CCC2C(=O)N(c3cccc(OS(=O)(=O)c4ccccc4)c3)C(=O)C2C1 (stereo not drawn) do in these assays?
DRD3 agonist: inactive; DRD3 antagonist: inactive; KB-V1 cytotox: inconclusive; KB-3-1 tox: inactive; MCF10A rereplic: inactive; SW480 rereplic: inactive

How did CC(C)CCN1CCN(Cc2cccc(C(F)(F)F)c2)CC1CCO (stereo not drawn) do in these assays?
DRD3 agonist: inactive; DRD3 antagonist: -112; KB-V1 cytotox: inconclusive; KB-3-1 tox: inactive; MCF10A rereplic: inactive; SW480 rereplic: inactive

What do the screens show for `Cc1cccc(N2CCN(C(=O)CCS(=O)(=O)c3ccc4c(c3)CC(=O)N4C)CC2C)c1` (stereo not drawn)?
DRD3 agonist: inactive; KB-V1 cytotox: inactive; KB-3-1 tox: inactive

How did CCOC(=O)C1=C(C)NC(=O)NC1c1ccc(OC)c(Cl)c1 (stereo not drawn) do in these assays?
DRD3 agonist: inactive; DRD3 antagonist: inactive; KB-V1 cytotox: 20.6µM; KB-3-1 tox: inactive; MCF10A rereplic: inactive; SW480 rereplic: inactive

What do the screens show for `O=C(Nc1ccc(F)c(Cl)c1)N1CCC(CN2CCOCC2)CC1`?
DRD3 agonist: inactive

How did CC(CNCC1CCCO1)COc1ccccc1 (stereo not drawn) do in these assays?
DRD3 agonist: inactive; DRD3 antagonist: -79; KB-V1 cytotox: inactive; KB-3-1 tox: inactive; MCF10A rereplic: inconclusive; SW480 rereplic: inactive

How did CCc1nnc(SCc2nc(-c3cccc(Cl)c3)oc2C)c2cc3sc(C)cc3n12 do in these assays?
DRD3 agonist: inactive

What do the screens show for `COc1cccc(N2CCN(C(=O)C3CCCN(S(=O)(=O)c4ccc(Br)s4)C3)CC2)c1` (stereo not drawn)?
DRD3 agonist: inactive; KB-V1 cytotox: inactive; KB-3-1 tox: inactive

How did Cc1ccc(C)c(C2C(=O)c3ccccc3C2=O)c1 do in these assays?
DRD3 agonist: inactive; DRD3 antagonist: inactive; KB-V1 cytotox: inactive; KB-3-1 tox: inactive; MCF10A rereplic: inactive; SW480 rereplic: inactive

What do the screens show for `COc1ccc(C(=O)c2cc([N+](=O)[O-])ccc2N2CCOCC2)cc1`?
DRD3 agonist: inactive; DRD3 antagonist: inactive; KB-V1 cytotox: 0.52µM; KB-3-1 tox: 1.8µM; MCF10A rereplic: inconclusive; SW480 rereplic: 0.37µM

What do the screens show for `Cc1ccc(S(=O)(=O)Nc2ccc3c(c2)nc(CCN2CCN(c4ccccn4)CC2)n3C)cc1`?
DRD3 agonist: inactive; DRD3 antagonist: -61; KB-V1 cytotox: inactive; KB-3-1 tox: inactive; MCF10A rereplic: inactive; SW480 rereplic: 1µM

What do the screens show for `Cc1cc(C(=O)CSc2nnc(-c3ccccc3F)o2)c(C)n1Cc1cccs1`?
DRD3 agonist: inactive; DRD3 antagonist: inactive; KB-V1 cytotox: inconclusive; KB-3-1 tox: inactive; MCF10A rereplic: inconclusive; SW480 rereplic: inactive

What do the screens show for `Cc1cc(C)c2c(=O)cc(C(=O)Nc3sc4c(c3C(=O)NCC3CCCO3)CCCC4)oc2c1` (stereo not drawn)?
DRD3 agonist: inactive; KB-V1 cytotox: inactive; KB-3-1 tox: inactive

What do the screens show for `CC(C)C(=O)Nc1nc(-c2ccc(S(=O)(=O)N3CCOCC3)cc2)cs1`?
DRD3 agonist: inactive; DRD3 antagonist: inactive; MCF10A rereplic: inconclusive; SW480 rereplic: inactive

What do the screens show for `CCn1cc(C(=O)NCC2CCCO2)c(=O)c2cc(S(=O)(=O)N(C)C3CCCCC3)ccc21` (stereo not drawn)?
DRD3 agonist: inactive; DRD3 antagonist: -51.9; KB-V1 cytotox: inactive; KB-3-1 tox: inactive; MCF10A rereplic: inactive; SW480 rereplic: inactive

Results for c1cc(SC2CCCCC2)cc(-c2nc3cnccn3c2NC2CCCCC2)c1 ?
DRD3 agonist: inactive; DRD3 antagonist: inactive; KB-V1 cytotox: inconclusive; KB-3-1 tox: inconclusive; MCF10A rereplic: 5.8µM; SW480 rereplic: 3.26µM

How did CN(C)c1ccc(/C=C(\C#N)c2nc3ccccc3c(=O)[nH]2)cc1 do in these assays?
DRD3 agonist: inactive

How did Cn1c(=O)n(C)c2cc([N+](=O)[O-])c(N3CCN(S(=O)(=O)c4ccccc4)CC3)cc21 do in these assays?
DRD3 agonist: inactive; DRD3 antagonist: inactive; KB-V1 cytotox: 2.91µM; KB-3-1 tox: inconclusive; MCF10A rereplic: inactive; SW480 rereplic: inactive

Bioassay records as filed in PubChem.
